Measured values published in PubChem BioAssay AID504894 (National Center for Advancing Translational Sciences (NCATS), 2011).
Hit rate of the full screen: of about 330,000 compounds, fewer than 10 were called active. Calls come from the whole dose curve; as a rule, active = well fitted activation curve with a large enough effect; inconclusive = small, poorly fitted or top-dose-only effect, or another doubt; inactive = no such curve, though single readings can be large or run the other way. Not all results are given here.

Assay: Activators of T cell receptors: qHTS campaign; note: % of control where 0% means no effect
Conditions: primary human leukocytes, anti-CD3, IL-2 HTRF, 48 h; series mostly up to 9.22 µM; activation of IL-2 secretion: at the top concentration
From the text: Normally activation of naive T cells requires two signals. 1. A signal through the T cell receptor (TCR) which provides antigen specificity to the response. 2. Signals through co-stimulatory molecules, which are necessary for proliferation, survival and cytokine production. In the absence of co-stimulatory signals T cells are not effectively activated, and may even be rendered anergic or unresponsive to subsequent signaling. This lack of costimulation has been shown in multiple model systems to be a major factor in the limited strength and effectiveness of anti-tumor T cell responses. The goal of this project is to identify small molecule compounds that will stimulate T cell activation in the presence of TCR signaling but in the absence of co-stimulatory signals, thereby allowing activation of naive T cells in the absence of co-stimulation. Identification of such compounds would have clear experimental and clinical applications in instances where desirable antigen-specific immune responses are not generated due to a lack of co-stimulation, for example in the generation of anti-tumor responses. In collaboration between the National Cancer Institute and NIH Chemical Genomics Center, a high-throughput amenable screen was developed to discover small molecules that co-stimulate and activate human T cell receptors. The screen will be carried out using a novel homogeneous time resolved fluorescence energy transfer (HTRF) assay to measure production of the cytokine IL-2 by activated T cells and will be tested against the NIH Molecular Libraries Small Molecule Repository (MLSMR). NIH Chemical Genomics Center [NCGC] NIH Molecular Libraries Probe Centers Network [MLPCN] MLPCN Grant: MH090820-01 Assay Submitter (PI): Richard Hodes, National Cancer Institute, NIH
Primary human leukocytes are incubated with a-CD3 beads and compounds for 48 hr. The amount of secreted IL-2 is then assayed with a HTRF IL-2 kit. The presence of IL-2 cytokine captures the detection reagents and brings the a-IL-2-K and a-IL-2-d2 into close proximity. Upon excitation with 320nm light, the europium cryptate is capable of transferring energy to acceptor molecules within close proximity, resulting in acceptor molecule emission at 665nm.

Activation of IL-2 secretion, inactive:
COc1cccc(CC(=NO)c2cccc(OC)c2)c1 -1.64%
CC(NC(=O)c1ccccc1)C(=O)Nc1ccccc1 (stereo not drawn) -0.854%
COc1cc(/C=C/CNC[C@H]2O[C@@H](n3cnc(C(N)=O)n3)[C@H](O)[C@@H]2O)ccc1O 1.99%
COc1cc2c(cc1OC)C(Cc1cc(OC)c(OC)cc1[N+](=O)[O-])=NCC2 5.72%
Cc1ccc(-c2csc(C(C#N)=C(O)CN3CCN(C(=O)c4ccco4)CC3)n2)cc1 6.47%
CN(C)c1ccc(CSc2ccccc2)cc1 -1.78%
COc1cc(C(=O)CCc2ccc3c(c2)OCO3)cc(OC)c1OC 8.7%
O=c1[nH]c2c(c(=O)n1-c1ccccc1)CCO2 -1.41%
CN(C(=O)c1cccc(NC(=O)Cc2ccc(NC(=O)C3CCCN(C(=O)C4CCCC4)C3)cc2)c1)C1CCC1 (stereo not drawn) -4.37%
CC(=O)c1cccc(-c2ccc(CN3C(CC(C)C)C(=O)N(Cc4cn(CC5CCCCC5)nn4)CCS3(=O)=O)cc2)c1 (stereo not drawn) 7.42%
N#CCc1c[nH]c2ccc([N+](=O)[O-])cc12 10.7%
O=c1c2ccccc2ncn1CCc1ccncc1 -2.16%
COc1cccc2c1C(=O)c1c(O)c3c(c(O)c1C2=O)CC(O)(C(C)=NNC(=O)c1ccc(Cl)c(Cl)c1)CC3OC1CC(N)C(O)C(C)O1 (stereo not drawn) 1.92%
O=c1ccn([C@@H]2O[C@H](CNS(=O)(=O)c3cc4ccccc4s3)[C@@H](O)[C@H]2O)c(=O)[nH]1 -47.4%
CCCCN1CC(COCc2ccccc2)OCCS1(=O)=O (stereo not drawn) -2.23%
COc1ccc(OC)c(Cc2cnc3nc(N)nc(N)c3c2C)c1 -1.86%
CCC1([N+](=O)[O-])COC(c2ccc(C(C)C)cc2)OC1 (stereo not drawn) -4.78%
CC1C(C)N(C(=O)CCl)c2ccccc2N1C(=O)CCl (stereo not drawn) -0.0701%
OCC(O)C1OCOC(C(O)CO)C1O (stereo not drawn) 4.15%
CC1=CC(=NNS(=O)(=O)c2ccc([N+](=O)[O-])cc2)CC(C)(C)C1 7.06%
C#CCOCCOCCOCCNc1nc(N2CCOCC2)nc(N2CCN(C(=O)[C@H](Cc3ccc(O)cc3)n3cc(CCO)nn3)CC2)n1 -9.96%
COc1ccc(Cl)cc1C=CC=Nc1ccc(S(N)(=O)=O)cc1 6.08%
O=C(O)C(CCc1ccccn1)c1ccccc1 (stereo not drawn) 0.56%
COc1ccc(C(=O)Nc2cccc(/C=C(/CCC(=O)O)c3nc4ccccc4s3)c2)cc1 5.18%
O=[N+]([O-])c1ccc(NS(=O)(=O)c2ccccc2)c(Cl)c1 0.637%
OC(COc1ccccc1)CN1CCN(c2cccc(Cl)c2)CC1 (stereo not drawn) 5.71%
COc1cc2c(cc1CNC[C@H]1O[C@@H](n3cnc(C(N)=O)n3)[C@H](O)[C@@H]1O)OCO2 15%
CCc1nnc(NC(=O)c2cc(S(=O)(=O)N3CCN(CC)CC3)ccc2Cl)s1 2.5%
O=C(NNc1nc(N2CCCC2)nc(N2CCCC2)n1)c1ccccc1 -3.33%
Nc1ccc2[nH]c(=S)sc2c1 6.49%
CCCC(O)(c1ccccc1)C(c1ccccc1)c1ccccn1 (stereo not drawn) -4.1%
COc1ccc(Cl)cc1C=CC=NNC(=O)c1ccncc1 -0.951%
COc1cccc2oc(CCc3ccccc3)cc(=O)c12 -2.9%
Nc1ccc2c(c1)C(O)c1ccc(Cl)cc1-2 (stereo not drawn) 0.187%
COc1ccc(CNCCCNCc2ccc(OC)c(OC)c2)cc1OC -0.561%
O=S(=O)(Nc1ccc2ccccc2c1)N1CCCCC1 1.29%
C[C@@H]1NS(=O)(=O)c2cc(Cl)ccc2O[C@@H]1c1ccccc1 0.528%
O=[N+]([O-])c1ccc(COc2ccccc2CN2CCOCC2)cc1 -5.64%
Cc1nc2ccccc2c(C(=O)O)c1-c1ccccn1 -0.737%
O=C1NC(=O)C(CCc2ccccc2)(c2ccccc2)N1 (stereo not drawn) -11.2%
O=c1oc2ccccc2c(=O)c2ccccc12 -4.64%
c1ccc(C(=NNc2nc3ccccc3s2)c2ccccn2)cc1 -17.9%
Cc1ccc(OCCNC(=O)c2cccc(S(=O)(=O)N3CCN(Cc4ccccc4)CC3)c2)cc1 -0.64%
O=C(NCCc1ccccc1)c1c[nH]c2ccc(F)cc2c1=O 3.03%
CNN/C(N=Cc1ccc([N+](=O)[O-])s1)=N\S(=O)(=O)c1cc(C)c(Cl)cc1SCc1ccccc1 0.19%
O=C1OC(Cc2ccccc2)C(c2ccccc2)C1=O (stereo not drawn) 0.207%
COc1ccc(S(=O)(=O)N2CCc3ccccc32)cc1C(=O)Nc1cc(S(C)(=O)=O)ccc1Cl 4.1%
CN(O)C(=S)c1ccccc1 3.76%
CC(C)C[C@H]1CN([C@@H](CC(C)C)CN2CCC[C@@H]2CN2C(=O)C(=O)NC[C@@H]2Cc2ccccc2)C(=O)C(=O)N1CCc1ccccc1 3.01%
COc1cc(C2c3cc4c(cc3C(O)C3COC(=O)C23)OCO4)cc(OC)c1OC (stereo not drawn) -6.83%
Cc1cc(C)c(C=NNc2nc3c([nH]2)c(=O)n(C)c(=O)n3C)c(C)c1 -2.46%
C#CCOCCOCCOCCNc1nc(N2CCN(C(=O)Cn3cc(CCO)nn3)CC2)nc(N2CCN(C(=O)[C@H](CCCCN)n3cc(CCCC)nn3)CC2)n1 -0.341%
C[C@]12CCC(=O)C=C1C=CC1C2CC[C@@]2(C)C1CC[C@@]21CCC(=O)O1 (stereo partly drawn) -6.09%
CC(=O)Nc1ccc(C(=O)Nc2cc(S(=O)(=O)N3CCOCC3)ccc2N2CCOCC2)cc1 5.5%
C=CC(=O)Nc1ccc(Nc2ccnc(Nc3ccc(N4CCN(C)CC4)cc3)n2)cc1 7.98%
Cc1ccc(C)c(S(=O)(=O)N(C)c2ccc(OC(=O)C3CCN(C(=O)c4ccc(F)cc4)CC3)cc2)c1 3.39%
Cc1c(NS(=O)(=O)c2cccc(C(=O)Nc3ccc(SC(F)F)cc3)c2)c(=O)n(-c2ccccc2)n1C -2.41%
C[C@@H]1ON(C)[C@H]2C[C@H]3c4cc(N5CCN(C)CC5)ccc4CCN3C(=O)[C@@H]12 6.04%
Cc1onc(-c2c(F)cccc2Cl)c1C(=O)Nc1cccc(S(=O)(=O)N2CCCCC2)c1 5.63%
O=C(CC1Sc2ccccc2NC1=O)NNc1ccc(Cl)c(Cl)c1 (stereo not drawn) -9.29%
CCC(=O)N1CCc2cc(Br)c(S(=O)(=O)NCCN3CCCCC3CC)cc21 (stereo not drawn) -2.39%
CC(C)Cn1cnc2c(SCc3ccc(Cl)cc3)nc(N)nc21 0.446%
O=C1NCC(c2ccccc2)(c2ccccc2)C(=O)N1 -1.83%
COC[C@@H]1NS(=O)(=O)c2ccc(Br)cc2O[C@H]1c1ccccc1 6.54%
CN1CCC(N(C)C(=O)c2ccc(Cl)c(S(=O)(=O)Nc3ccc(Cl)cc3)c2)CC1 1.82%
Cc1cc2c(cc1C)NC1(C[C@H]3CCC(=O)N4CC[C@@H](C1)[C@@H]34)C(=NC(C)(C)CC(C)(C)C)N2 (stereo partly drawn) -11.4%
CN(C(=O)c1cccc(NC(=O)Cc2ccc(NC(=O)C3CCCN(C(=O)C4CC4)C3)cc2)c1)C1CC1 (stereo not drawn) -3.14%
O=C1/C(=C\c2ccc(O)cc2)CCC1CNc1ccc(Cl)cc1 (stereo not drawn) -0.0826%
O=C1C2C3C=CC(C3)C2C(=O)N1c1ncc([N+](=O)[O-])s1 (stereo not drawn) 0.761%
NNc1cccc(C=Cc2ccccc2)cc1=O -0.278%
COc1ccc(-c2nnc(-c3ccc4ccccc4c3)o2)cc1 -0.347%
Cc1nc(N)sc1-c1ccccc1 6.41%
NC(=O)C1(Nc2ccc(-c3ccccc3)cc2)CCCC1 -6.79%
CCN(CC)CCCN1C(=O)C(=O)/C(=C(/O)c2c(C)nc3ccccn23)C1c1ccc(C)o1 (stereo not drawn) -1.01%
O=C1OC(Oc2ccc(Br)cc2)(c2ccccc2)c2ccccc21 (stereo not drawn) 10.2%
CN(C)C(=S)N=c1ssc(=S)n1Cc1ccco1 3.1%
CN(C(=O)c1cccc(NC(=O)Cc2cccc(NC(=O)C3CCCN(C(=O)C4CC4)C3)c2)c1)C1CCC1 (stereo not drawn) 0.256%
O=C(NNC(=O)c1ccccc1O)c1ccccc1O -2.99%
O=C1CC(c2ccccc2)C(=O)N2C(=O)CC(c3ccccc3)C(=O)N12 (stereo not drawn) -4.84%
Nc1ccc2c(c1)C(=Cc1cccnc1)c1ccccc1-2 -2.17%
CC(=O)c1ccc(NC(=O)C(C)OC(=O)c2ccc(NS(=O)(=O)c3ccc4[nH]c(=O)[nH]c4c3)cc2)cc1 (stereo not drawn) 2.02%
CCOc1ccccc1NC(=S)C(=C([O-])c1ccc2c(c1)OCCO2)[n+]1ccc(CC)cc1 -5.5%
O=C1C(Cl)=C(Oc2ccccc2)C(=O)c2ccccc21 -2.03%
CSc1ncnc2c1ncn2CC(=O)C1CCC2C3CCC4=CC(=O)CCC4(C)C3CCC12C (stereo not drawn) 1%
O=S(=O)(O)c1cc2onnc2c2ccccc12 0.823%
CCOC(=O)c1ccc2[nH]c(C)c(CN3CCN(C)CC3)c(=O)c2c1 2.26%
COC1=CC(=O)OC(c2ccc(OC)cc2)C1 (stereo not drawn) -4.88%
CCOC(=O)c1ccccc1OC(=O)Oc1ccccc1C(=O)OCC 12.8%
COc1ccc(CCN2CC(C(=O)OCC(=O)NCc3ccccc3Cl)CC2=O)cc1OC (stereo not drawn) 10.2%
O=C(CNC(=O)c1cc(S(=O)(=O)N2CCOCC2)ccc1N1CCCC1)Nc1ccc(F)c(F)c1 2.72%
COc1cc2[nH]c(O)c(C=O)c2cc1OC 1.43%
Cc1ccc(Nc2c(O)nc[nH]c2=O)cc1C -0.131%
NC(=O)C1(Nc2ccc([N+](=O)[O-])cc2)CCCC1 -2.68%
O=C1COc2c1ccc(O)c2O -2.28%
O=C(Cc1ccc(Cl)cc1)c1ccccc1 -1.31%
c1ccc2c(c1)OC1OC2Oc2ccccc21 -1%
CCc1ccc(C(=O)C(C)OC(=O)CN2C(=O)NC3(CCCC3)C2=O)cc1 (stereo not drawn) 0.426%
CCOC(=O)C1CCCN(C(=O)Cn2ncc3c(=O)oc4ccc(C)cc4c32)C1 (stereo not drawn) 3.09%
CC(=O)OCC1(O)CC23CCC4c5ccoc5CCC4(C)C2CCC1C3 (stereo not drawn) -4.8%
CC(=O)CSc1nc(CCc2ccccc2)c(C#N)c(=O)[nH]1 -2.27%
CCN(CC)CCCC(C)n1c2nc(=O)[nH]c(=O)c-2nc2cc(Cl)ccc21 (stereo not drawn) -2.28%
c1ccc(-c2c[nH]c(-c3ccccc3)c2)cc1 -2.6%
O=C(NCC1(N2CCCCC2)CCCCC1)c1cccc(S(=O)(=O)Nc2ccccc2Cl)c1 -1.93%
